Measurements reported in PubChem BioAssay (Tox21).
Records with an inconclusive call do not appear. Calls of active or inactive are those of the source. Calls come from the whole dose curve. Square brackets hold non-standard residues; d marks the D form. Peptide text beside a SMILES is read from it. * marks the point of attachment. Sta = CC(C)C[C@H](N)[C@@H](O)CC(=O)O; Isovaleryl = CC(C)CC(=O)*

These compounds were tested against 5-hydroxytryptamine receptor 2A (Homo sapiens) (UniProt P28223) (assay: 5-hydroxytryptamine receptor 2A (HTR2A) small molecule antagonists, cell-based qHTS assay (AID 1963586; note: nearly all actives have a fitted effect of over 45% in size)). Settings: HTR2A-CHO cells, DOI-induced calcium flux, fluorescence; series mostly up to 61.5 µM; activity, negative = inhibition: at the top concentration.
Sequence of 5-hydroxytryptamine receptor 2A (Homo sapiens) (P28223 whole entry, looked up): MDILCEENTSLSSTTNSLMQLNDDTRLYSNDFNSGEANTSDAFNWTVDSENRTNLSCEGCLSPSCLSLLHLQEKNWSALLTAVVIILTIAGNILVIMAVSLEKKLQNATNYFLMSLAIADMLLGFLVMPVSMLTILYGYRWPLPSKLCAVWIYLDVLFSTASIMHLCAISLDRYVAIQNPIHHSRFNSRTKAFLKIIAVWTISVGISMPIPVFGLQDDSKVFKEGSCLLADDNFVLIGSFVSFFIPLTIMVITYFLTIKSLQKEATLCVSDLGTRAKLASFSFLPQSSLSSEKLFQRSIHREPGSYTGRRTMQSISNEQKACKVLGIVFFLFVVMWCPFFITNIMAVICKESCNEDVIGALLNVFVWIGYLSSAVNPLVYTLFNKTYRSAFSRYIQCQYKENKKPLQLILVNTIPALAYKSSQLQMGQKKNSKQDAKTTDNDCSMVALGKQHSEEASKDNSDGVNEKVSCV
Source text: National Center for Advancing Translational Sciences [NCATS]
Division of Preclinical Innovation [DPI]
U.S. Environmental Protection Agency [EPA]
National Institutes of Environmental Health Sciences [NIEHS]
National Toxicology Program [NTP]
U.S. Food and Drug Administration [FDA]
The HTR2A receptor is a subtype of the 5-HT2 receptor that belongs to the serotonin receptor family and is a G protein-coupled receptor (GPCR). The HTR2A-CHO cell line stably expressing human 5-hydroxytryptamine receptor 2A (HTR2A) can be used for screening antagonists of interactions between 5-HT2 and its ligands. The HTR2A-CHO calcium flux assay is a homogeneous fluorescence-based assay for detecting the intracellular calcium level using FDSS kinetic plate reader system.
Tox21 Assay Protocol Summary:
HTR2A-CHO cells were dispensed at 2000 cells/3uL/well in 1536-well black-clear bottom plates using a Multidrop Dispenser. After the assay plates were incubated at a 37 C/5% CO2 incubator for 18 h, 3 uL of Dye Loading Buffer was transferred to the assay plate by a Flying Reagent Dispenser. The assay plates were incubated at 37 C for 1h. For antagonist mode, 23 nL of compounds dissolved in DMSO, positive controls or DMSO only was transferred to the assay plate by a pin tool. After 5 min incubation at room temperature, 1.5 uL of 4-Iodo-2,5-dimethoxy-alpha-methylbenzeneethanamine hydrochloride (DOI) at 4nM was added to each well. The fluorescence intensity in the plates was measured using FDSS 7000EX kinetic plate reader for 3 min at 1 sec intervals.
% is set by controls: 0 for no effect and ±100 for the full control effect; potency is the fitted concentration of half-maximal effect.

SMILES	activity, negative = inhibition	Potency
O=S1(=O)OC(c2cc(Br)c(O)c(Br)c2)(c2cc(Br)c(O)c(Br)c2)c2ccccc21	-1.27% (inactive)	–
S=C(SSC(=S)N1CCCCC1)N1CCCCC1	-11.3% [at 28.5 µM] (inactive)	–
Cc1cc(C2CC2)nc(Nc2ccccc2)n1	10.4% (inactive)	–
COc1c2c(cc3c1OCO3)CCN(C)C2	–	16.3 µM (active)
COP(=S)(NC(C)C)Oc1ccc(C)cc1[N+](=O)[O-] (stereo not given)	6.47% (inactive)	–
Oc1ccc(C2(c3ccc(O)cc3)CCCCC2)cc1	-29.9% (inactive)	–
O=c1ssc(Cl)c1Cl	-16.1% (inactive)	–
CCCCCCCc1ccc(O)cc1	-5.35% (inactive)	–
CCCCC(CC)COP(=O)(Oc1ccccc1)Oc1ccccc1 (stereo not given)	6.52% (inactive)	–
CCc1nn(C)c(C(=O)NCc2ccc(C(C)(C)C)cc2)c1Cl	0.0328% (inactive)	–
BrCC(Br)(Br)Br	-20.8% (inactive)	–
COP(=S)(OC)Oc1cc(Cl)c(Br)cc1Cl	-11.3% (inactive)	–
CC(=O)O[C@H]1CC[C@@]2(C)C(=CC[C@@H]3[C@@H]2CC[C@]2(C)C(=O)CC[C@@H]32)C1	-0.123% (inactive)	–
[Cl-].[Cl-].[Sn+2]	1.17% (inactive)	–
CCCCOC(C)=O	-2.59% (inactive)	–
Cn1c(CCCC(=O)O)nc2cc(N(CCCl)CCCl)ccc21	7.41% [at 28.5 µM] (inactive)	–
COCC(C)N(C(=O)CCl)c1c(C)csc1C (stereo not given)	10.1% (inactive)	–
C[N+](C)(C)CCCl	13.8% (inactive)	–
COc1ncc(F)c2nc(S(=O)(=O)Nc3c(F)cccc3F)nn12	-4.64% [at 28.5 µM] (inactive)	–
CCS(=O)(=O)C(C)(C)S(=O)(=O)CC	37.7% [at 28.5 µM] (inactive)	–

SMILES	activity, negative = inhibition	Potency
CC(C1CC1)C(O)(Cn1cncn1)c1ccc(Cl)cc1 (stereo not given)	40.6% (inactive)	–
O=C(CBr)Nc1ccc(Cl)cc1C(=O)c1ccccc1F	-11.9% [at 28.5 µM] (inactive)	–
CC(C)(C)N(NC(=O)c1ccc(Cl)cc1)C(=O)c1ccccc1	4.19% (inactive)	–
CC(C)CC(=O)N[C@H](C(=O)N[C@H](C(=O)N[C@@H](CC(C)C)[C@@H](O)CC(=O)N[C@@H](C)C(=O)N[C@@H](CC(C)C)[C@@H](O)CC(=O)O)C(C)C)C(C)C (Isovaleryl-VV[Sta]A[Sta]-OH)	9.94% [at 28.5 µM] (inactive)	–
Nc1n[nH]c(N)n1	-6.28% (inactive)	–
O=C(NC(=O)c1c(F)cccc1F)Nc1cc(Cl)c(OC(F)(F)C(F)F)c(Cl)c1	3.78% (inactive)	–
CON(C)C(=O)Nc1ccc(Br)cc1	-11.9% (inactive)	–
C[C@@H](Oc1ccc(Cl)cc1Cl)C(=O)O	-19.5% (inactive)	–
CC(C)[C@H](C(=O)O[C@H](C#N)c1cccc(Oc2ccccc2)c1)c1ccc(Cl)cc1	6.12% (inactive)	–
C=COC(C)=O	-5.19% (inactive)	–
C=C(C)C(=O)[O][Sn]([CH2]CCC)([CH2]CCC)[CH2]CCC	–	1.88 µM (active)
O=C(O)[C@H](O)[C@@H](O)C(=O)O	7.97% (inactive)	–
CCOP(=S)(OCC)SCS(=O)(=O)CC	2.73% (inactive)	–
CC1CN1P(=O)(N1CC1C)N1CC1C (stereo not given)	1.11% (inactive)	–
CCOc1ccc(C(C)(C)COCc2cccc(Oc3ccccc3)c2)cc1	-1.09% (inactive)	–
O=C1c2ccccc2C(=O)C1C(=O)C(c1ccccc1)c1ccccc1	-5.3% [at 28.5 µM] (inactive)	–
CCCC[P+](CC)(CCCC)CCCC (tested in a mixture with another compound)	4.79% (inactive)	–
CCCC[N+](CCCC)(CCCC)CCCC	5.73% (inactive)	–
C(COCC1CO1)OCC1CO1 (stereo not given)	-6.69% (inactive)	–
COc1cc(C=O)cc2c1[C@H](COC(N)=O)[C@]1(OC(C)=O)ON2C[C@H]2[C@@H]1N2C(C)=O	1% (inactive)	–
